Drawing on PubChem BioAssay AID651812 (National Center for Advancing Translational Sciences (NCATS), 2012), this text covers Potency for 63 molecules.

Among all 2,100 compounds or so, about 650 (31%) were called active. Not shown: some 16% with an inconclusive outcome. The call rests on the fitted dose curve; in most records, active means well fitted inhibition curve with a large enough effect; inconclusive means small, poorly fitted or top-dose-only effect; inactive means flat fitted curve, though single readings scatter. Some of the results follow. Entries that show only a call come without a potency.
Potency means the concentration at half of the fitted maximal effect.

This assay is described as follows: qHTS for inhibitors of Vif-A3G interactions: Cherry picks. Further: nearly all actives have a fitted effect of over 80% in size. The conditions noted are these: HeLa A3G-eYFP + Vif (tagged APOBEC3G with the HIV-1 protein that degrades it), 24 h; Potency: eYFP fluorescence increase; series mostly up to 36.9 µM. The procedure, abridged:
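Cherry-picked compounds tested at several concentrations on A3G-eYFP/Vif HeLa cells for 24 hours; loss of Vif-driven degradation read as eYFP fluorescence by cytometric plate imaging, 488 nm excitation, 500-530 nm emission.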
In general terms: qHTS replaces the single test concentration by a dilution series.
Take `O=C(CCc1ccccc1)Nc1ccc(Cl)cn1`: the Potency result was “inactive”.
Under `CCOC(=O)c1cccc(NC(=O)N2CC=C(c3c[nH]c4ccccc34)CC2)c1` stands “inactive”; under `COc1ccc(-c2cnnc(N/N=C/c3ccc(O)c(OC)c3)n2)cc1`, “inactive”; under `COC(=O)c1sc(N)c(C(=O)OC)c1COC(=O)c1c(C)noc1C`, “inactive”.
Under `Cc1ccc(NC(=O)C(=Cc2ccc(C(=O)O)cc2)C(=O)Nc2ccc(C)cc2C)c(C)c1` stands “inactive”.
Consider `Cc1cccc(C)c1OCC(=O)N/N=C/c1ccc2c(c1)OCO2`, for which the Potency entry was “inactive”.
Under `Cc1c(Cl)cccc1-c1ccc(/C=C(\C#N)c2nc3ccccc3[nH]2)o1` stands 16.4 µM (active).
Under `Cn1c(=O)c2cc(NC(=O)Cc3cccc4ccccc34)ccc2n1-c1ccccc1` stands “inactive”; under `CC(=O)Nc1ccc(NC(=O)C/C(C)=N/NC(N)=S)cc1`, “inactive”; under `COc1cccc(Sc2ccccc2/C=N/NC(N)=O)c1`, “inactive”.
With `CC(=O)N/N=C/c1cc(C(C)(C)C)cc(/C=N/NC(C)=O)c1O` the figure was 23.1 µM (active); with `CN(C)c1ccc(/C=C/c2ccnc3ccccc23)c(N)c1`, 18.4 µM (active).
As for `CCN1C/C(=C/c2cccc([N+](=O)[O-])c2)C(=O)/C(=C/c2cccc([N+](=O)[O-])c2)C1`, the Potency result was “inactive”.
With `CC(=O)Nc1cccc(-c2ccnc3c2CC(C(=O)Nc2cccc(N(C)C)c2)O3)c1` (stereo not drawn) the entry was “inactive”; with `Cc1noc(C)c1COc1cccc(C(=O)OC(C)C(=O)Nc2ccc3c(c2)OCO3)c1` (stereo not drawn), “inactive”.
With `COC(=O)c1cc(NC(=O)c2ccccc2)c(=O)oc1/C=C/Nc1ccc(Oc2ccccc2)cc1` the figure was 11.6 µM (active); with `CCCCNc1c(-c2ccc(SC3CCCCC3)cc2)nc2cnccn12`, 2.8 µM (active).
For `COc1cc(Cn2c3ccc(NC(=O)CCc4ccccc4)cc3c(=O)n2C)ccc1F`, the Potency result is “inactive”.
Under `O=C1NC(c2ccc(Br)cc2)Nc2ccccc21` (stereo not drawn) stands “inactive”; under `COc1cc(CCC(=O)Nc2nnc(C)s2)cc(OC)c1OC`, “inactive”.
Under `COc1cc(C2Nc3ccc4ncccc4c3C3=C2C(=O)CCC3)cc(OC)c1O` (stereo not drawn) stands “inactive”; under `COc1ccc(OC)c(/C=C/c2nc3ccccc3[nH]c2=O)c1`, 18.4 µM (active); under `N#Cc1c(C(F)(F)F)cc(-c2cccs2)nc1SCC(=O)Nc1cccc(Cl)c1`, “inactive”.
Under `Brc1ccc2c(c1)C(c1cccnc1)=NNC(c1cccs1)=N2` stands “inactive”.
On to `CCN(CC)c1ccc2cc(-c3nc(-c4ccccc4)no3)c(=O)oc2c1`, for which the Potency is 4.61 µM (active).
With `C=CCNc1nc(-c2ccccc2)c(C(=O)OCC)cc1C#N` the entry was “inactive”; with `COc1ccc(S(=O)(=O)N2c3ccccc3OCC2CC(=O)O)cc1` (stereo not drawn), “inactive”.
With `CCOc1ccccc1Nc1nnc(-c2cc3cc(OC)ccc3oc2=O)s1` the figure was 7.31 µM (active); with `CCN1CCc2c(sc(-n3cccc3)c2C(C)NC(=O)Nc2ccc(C(=O)OC)cc2)C1` (stereo not drawn), “inactive”; with `COc1cc(C(=O)Nc2ccc3c(c2)ncn3C)cc(OC)c1OC`, “inactive”.
With `COc1ccc(/C=N/NC(=O)c2cc3c(OC)ccc(OC)c3[nH]2)cc1O` the entry was “inactive”; with `Cc1cc(/C=C2\SC(=S)N(C)C2=O)c(C)n1-c1ccc(O)cc1`, 20.6 µM (active); with `CSc1ccccc1NC(=O)COC(=O)/C=C/c1ccco1`, “inactive”.
For the molecule `O=C(NCc1ccccc1)C1Cc2c(-c3ccc(Cl)cc3)ccnc2O1` (stereo not drawn), the Potency result is “inactive”.
As to `Cc1ccccc1NCC(=O)N=Nc1c(O)[nH]c2ccc([N+](=O)[O-])cc12`, the Potency result was “inactive”.
With `CC(=O)Nc1sc(/C(C#N)=C\c2cccc(Cl)c2)nc1-c1ccc(C)cc1` the figure was 8.2 µM (active).
Under `CCOc1ccc(-n2nnnc2SCC(=O)c2ccccc2)cc1` stands “inactive”; under `Cc1cc(C)n(-c2nnc3n2N=C(c2c[nH]c4ccccc24)CS3)n1`, “inactive”; under `CC1(C)COC(Cn2c3ccccc3c3ccccc32)O1` (stereo not drawn), “inactive”.
Under `CCc1c(C)nc(SCC(=O)c2cccs2)c(C#N)c1C` stands “inactive”; under `CSC1=NC(C(Cl)(Cl)Cl)N=C(c2ccccc2)N1` (stereo not drawn), “inactive”; under `Cc1ccc2nc(/C(C#N)=C/c3ccc(-c4ccc(F)cc4F)o3)[nH]c2c1`, 23.1 µM (active).
For the molecule `CCn1c2ccccc2c2c3ncc4cccn4c3ccc21`, the Potency was 23.1 µM (active).
On to `Fc1cccc(F)c1/C=N/NC(=S)Nc1cccnc1`, for which the Potency result was “inactive”.
Under `O=[N+]([O-])c1ccc(N/N=C/c2sc(N3CCOCC3)nc2-c2ccccc2)c(S(=O)(=O)Nc2ccccc2Cl)c1` stands 11.6 µM (active); under `COc1cc(N2CCCC2)c(OC)cc1/C=C(/C#N)c1ccc(Br)cc1`, 8.2 µM (active).
Under `CC(=O)Nc1ccc(-c2ccnc3c2CC(C(=O)NCc2ccccc2)O3)cc1` (stereo not drawn) stands “inactive”; under `COc1cc(/C=N/Nc2cc(C)nc(NS(=O)(=O)c3ccccc3)n2)ccc1O`, “inactive”.
With `O=S(=O)(Nc1nc2n(n1)C(c1ccccc1)C=C(c1ccc(Cl)cc1)N2)c1ccccc1` (stereo not drawn) the figure was 18.4 µM (active).
Regarding `N#C/C(=C\c1ccc(C(=O)O)cc1)c1nc2sc3c(c2c(=O)[nH]1)CCCC3`, the Potency result was “inactive”.
With `CCN(CC)c1nc(C=Cc2ccc(N(C)C)cc2)c2nccnc2n1` the figure was 2.06 µM (active); with `Cc1ccnc(NC(=S)NC(=O)/C=C/c2ccco2)c1`, “inactive”.
Under `C=CCn1c(O)c(N=NC(=O)CNC(=O)c2ccco2)c2ccccc21` stands “inactive”; under `COc1ccc2nc3ccccc3nc2c1NC(=O)c1ccc(Br)cc1`, 14.6 µM (active); under `CCOC(=O)c1cc(-c2ccccc2)sc1NC(=S)Nc1cc(C)ccn1`, 10.3 µM (active).
Under `COc1ccc(-c2csc(-c3ccc(O)cc3)n2)cc1` stands “inactive”; under `Cc1ccc(CN(C(=O)c2ccccc2F)c2ccccn2)o1`, “inactive”; under `CC(/C=N/NC(=O)c1cccc(F)c1)=C\c1ccccc1`, “inactive”.
In the case of `Cc1ccc(C(=O)CSC2=C(C#N)C(c3ccco3)C3=C(CCCC3=O)N2)cc1` (stereo not drawn), the Potency result was “inactive”.
Under `CCc1ccc(N=Nc2ccc(O)c3[nH]cnc23)cc1` stands 13 µM (active); under `C=C(NC(=O)C(=C)NC(=O)c1csc(C2=NC3c4csc(n4)C4NC(=O)c5csc(n5)C(C(C)(O)C(C)O)NC(=O)C5CSC(=N5)/C(=C/C)NC(=O)C(C(C)O)NC(=O)c5csc(n5)C3(CC2)NC(=O)C(C)NC(=O)C(=C)NC(=O)C(=C)NC(=O)C(C(C)C)NC2C=Cc3c(C(C)O)cc(nc3C2O)C(=O)OC4C)n1)C(N)=O` (stereo not drawn), 4.44 µM (active); under `Cc1cc(NC(=O)c2ccco2)cc(-c2nc3cc(Cl)ccc3o2)c1O`, 18.4 µM (active).
Under `COC(=O)c1[nH]c2c(c1C(=O)OC)CCc1ccccc1-2` stands “inactive”.
